Source: PubChem BioAssay AID1117319 (Southern Research Institute, 2015)
Where “and” joins values, the source holds several entries; their conditions need not be identical. Identical values can stand only once. Among all 260,000 compounds or so, about 1,500 (0.58%) were called active. Not shown: some 5% with an inconclusive outcome.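 The calls were made as follows: active = inhibition above a set limit at one or more doses, reproduced on every date tested; inconclusive = results disagree between test dates, or hit never tested in dose response; inactive = the rest.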 A selection follows. Results with a measured potency or affinity are listed apart.

Biological target: Virion infectivity factor (Human immunodeficiency virus type 1 group M subtype B (isolate BH10)) + Virion infectivity factor (Human immunodeficiency virus type 1 group M subtype B (isolate BRU/LAI)) + Virion infectivity factor (Human immunodeficiency virus type 1 group M subtype B (isolate PCV12)) + Virion infectivity factor (Human immunodeficiency virus type 1 group M subtype B (isolate HXB2)) + DNA dC->dU-editing enzyme APOBEC-3G (Homo sapiens) (UniProt P69720+P69721+P69722+P69723+Q9HC16)
Experiment: HIV-1 Vif–A3G interaction blockers – biochemical, TR-FRET, GST-Vif 1-94, biotin-A3G peptide, dose response retest, primary screen (AID 1117319);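 also: Vif residues 1-94 fused to GST binding biotinylated APOBEC3G peptide 110-148; 0% = full assay without inhibitor and 100% = GST in place of GST-Vif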
Details: TR-FRET GST-Vif / biotin-A3G peptide binding; stronger effect = higher value

SMILES	inhibition
O=C(c1cccn2c(=O)c3ccccc3nc12)N1CCN(Cc2ccc3c(c2)OCO3)CC1	3% (inactive)
CN(C)CCn1cnc2c(c1=N)C(c1ccccc1)c1ccc3ccccc3c1O2 (stereo not given)	-7.72% (inactive)
CC1(C)Cc2ccccc2C(C(=O)c2ccccc2)=N1	-10.3% (inactive)
CCOC(=O)c1cc2sccc2n1CC(=O)N1CCCc2ccccc21	-4.99% (inactive)
CCN1CCN(CC(=O)N2N=C(c3cccs3)CC2c2ccc(C)cc2)C(=O)C1=O (stereo not given)	1.42% (inactive)
Cc1csc(NC(=O)COc2ccc3c(C)cc(=O)oc3c2)n1	-13.9% (inactive)
Cc1cccc(N2CCN(C(=O)CCNS(=O)(=O)c3ccc4c(c3)CCC(=O)N4)CC2)c1C	-0.88% (inactive)
CC(=O)c1ccc(N2CCN(C(=O)c3cc(C)on3)CC2)cc1	11.8% (inactive)
CC(c1cccs1)N(C)Cc1nc(CCc2ccccc2)no1 (stereo not given)	2.69% (inactive)
CN1C(=O)[C@H]2[C@@H](c3ccc(C(F)(F)F)cc3)N[C@]3(CCCN(CC4CCCCC4)C3=O)[C@H]2C1=O	2.73% (inactive)
CCN(CC(=O)NC1CCS(=O)(=O)C1)C(=O)C(c1ccccc1)c1ccccc1 (stereo not given)	1.78% (inactive) and 11.2% (inactive)
CC(=O)N1CCN(S(=O)(=O)c2cccc(C(=O)NNC(=O)COc3c(C)cccc3C)c2)CC1	-12.3% (inactive)
N#CCN1C(=O)C(=O)N(Cc2cccc(C(F)(F)F)c2)C1=O	-1.35% (inactive)
CC(NC(=O)c1ccccc1[N+](=O)[O-])C1CC2CCC1C2 (stereo not given)	1.73% (inactive)
O=C(Nn1cnc2ccccc2c1=O)c1ccc([N+](=O)[O-])cc1	-7.54% (inactive)
c1ccc(CNn2nnnc2-c2ccccc2)cc1	1.36% (inactive)
Oc1ccc(NCc2ccc(OCc3ccccc3)cc2)cc1	17.4% (inactive)
O=[N+]([O-])c1ccc(COc2cccc(CNc3ccc(Br)cc3)c2)cc1	2.31% (inactive)
CN(C)S(=O)(=O)c1ccc(N2CCCC2)c(C(=O)Nc2nc3c(ccc4ccccc43)s2)c1	-35.6% (inactive)
O=C(NCc1nnnn1-c1ccc(F)c(F)c1)C(=O)c1c[nH]c2ccccc12	11.1% (inactive)
Cc1cccc(N2CCN(C3=NC(=O)C(Cc4ccccc4)S3)CC2)c1 (stereo not given)	14.4% (inactive)
CCN1C(=C2C(=O)c3ccccc3C2=O)C=Cc2ccccc21	26.5% (inactive)
O=C1C=Cc2ccccc2/C1=C/c1[nH]c(=O)[nH]c1O	-10.7% (inactive)
O=C1CC(NS(=O)(=O)c2cccnc2)CN1c1ccc(F)cc1 (stereo not given)	-4.88% (inactive)

SMILES	inhibition
N#Cc1ccccc1Sc1ccccc1C(=O)Nc1ccc(Br)cc1	5.46% (inactive)
C(=C1/CCCC2=C1Nc1ncnn1C2c1ccccc1)/c1ccccc1 (stereo not given)	0.53% (inactive)
Fc1ccccc1/C=C1\CCCC2=C1Nc1nnnn1C2c1ccccc1F (stereo not given)	15.4% (inactive)
Cc1cc(C(=O)O)ccc1N/C=C1\CCCC(C)C1=O (stereo not given)	10.9% (inactive)
CC1CCC/C(=C\Nc2ccc(C(=O)O)cc2)C1=O (stereo not given)	4.93% (inactive)
CC1CCC/C(=C\Nc2ccccc2C(=O)O)C1=O (stereo not given)	5.74% (inactive)
CCOC(=O)c1ccc(N/C=C2/CCCC(C)C2=O)cc1 (stereo not given)	1.6% (inactive)
Cc1ccc(C(=O)NCCc2csc(-c3cccnc3)n2)cc1	3.26% (inactive)
O=C(CCC(=O)NNC(=O)c1ccc([N+](=O)[O-])cc1)NCc1ccccc1	6.94% (inactive)
O=C(NCCO)c1cc2ccccc2cc1O	2.23% (inactive) and 6.09% (inactive)
COC1=CC(=O)C(OC)=C(OC)C1=O	5.9% (inactive)
CCCCCCCCSC1=CC(=O)C(OC)=C(OC)C1=O	31.4% (inactive)
CSCCC(NC(=O)c1ccco1)C(=O)NCCc1ccc(Cl)cc1 (stereo not given)	-15.8% (inactive)
CC(=O)c1ccccc1NS(=O)(=O)c1ccccc1Cl	-6.08% (inactive)
CCN(CC)C(=O)Oc1ccc2c(c1)O/C(=C\c1ccco1)C2=O	12.6% (inactive)
COC(=O)COc1ccc2c(c1)O/C(=C\c1ccco1)C2=O	24% (inactive)
CC(C)Nc1nc2cccnc2s1	-0.88% (inactive)
O=C(Nc1ccc(NC(=O)c2cccs2)cc1)c1ccc2c(c1)OCCO2	3.57% (inactive)
O=C(CCc1c[nH]c2ccccc12)N1CCN(c2ccc(F)cc2)CC1	-3.01% (inactive)
COc1ccc(N2CCN(C(=O)CCc3c[nH]c4ccccc34)CC2)cc1	3.01% (inactive)
O=C(/C=C/c1ccccc1Cl)N(Cc1ccc(Cl)cc1)C1CCS(=O)(=O)C1 (stereo not given)	23.6% (inactive)
CCC(C)c1ccccc1NC(=O)c1cccnc1 (stereo not given)	-3.72% (inactive)
Cc1cc(Cl)c(S(=O)(=O)N2CCCC2)cc1OCC(=O)NC1CCCCC1	-1.25% (inactive)
Cc1cc(Cl)c(S(=O)(=O)NC2CCCC2)cc1OCC(=O)NC1CCCCC1	-2.05% (inactive)

SMILES	inhibition
CC(=O)c1cccc(N(CC(=O)Nc2ccc(F)cc2F)S(C)(=O)=O)c1	7.3% (inactive)
O=C(NNc1cccc(Cl)n1)Nc1cccc(C(F)(F)F)c1	2.4% (inactive)
Cc1cc(C)cc(NC(=O)CSc2nnc(-c3ccccc3C)o2)c1	27.4% (inactive)
COc1cc(NC(=O)c2cccc(Cl)c2)ccc1NC(=O)c1cccs1	2.27% (inactive)
Cc1ccsc1C(=O)C1CCCN(Cc2cn(C)nc2-c2ccccc2)C1 (stereo not given)	-6.7% (inactive)
Cc1cc(C)c(C#N)c(Oc2ccc(O)cc2)n1	0.3% (inactive)
Cc1cc(C)c(C#N)c(Oc2ccc(F)cc2)n1	18.6% (inactive)
O=C1c2ccc([N+](=O)[O-])cc2C(=O)N1CNc1ccccn1	3.96% (inactive)
N#CCCN(Cc1ccccc1)C(=O)c1nccnc1C(=O)O	-11% (inactive)
O=C(N/N=C/c1cn(Cc2ccccc2)c2ccccc12)c1ccncc1	8.92% (inactive)
O=C(N/N=C/c1cn(Cc2ccccc2)c2ccccc12)c1cccnc1	-5.6% (inactive)
Cc1ccc(S(=O)(=O)Cc2c(C)noc2C)cc1	3.86% (inactive)
O=C(/C=C/c1ccc(O)cc1)c1ccc(O)cc1O	9.02% (inactive)
O=CN/C=C/c1cccc(O)c1	-10.2% (inactive)
Cc1cc(C)c(S(=O)(=O)N2CCCCC2)cc1N(C)S(=O)(=O)c1ccc(Cl)cc1	17.4% (inactive) and -11.3% (inactive)
Cc1cc(C)c(S(=O)(=O)N2CCCCC2)c(C)c1N(C)S(=O)(=O)c1ccccc1	-2.38% (inactive)
CN(C)N1C(N)=C(C#N)C(c2cccnc2)C2=C1CC(C)(C)CC2=O (stereo not given)	-8.23% (inactive)
CN(C)N1C(N)=C(C#N)C(c2ccccc2)C2=C1CCCC2=O (stereo not given)	9.57% (inactive)
COc1cc(C2C(C#N)=C(N)N(N(C)C)C3=C2C(=O)CCC3)ccc1O (stereo not given)	3.96% (inactive)
Cc1ccc(C2C(C#N)=C(N)N(c3cccnc3)C3=C2C(=O)CCC3)c(C)c1 (stereo not given)	-5.44% (inactive)
CC(C)(C)NC(=O)CSc1nc(O)cc(=O)[nH]1	6.41% (inactive)
CCC1=NN(C(=O)Cc2ccc([N+](=O)[O-])cc2)C(O)(C(F)(F)F)C1 (stereo not given)	17.1% (inactive)
CC1CN(c2ccccc2)CCN1Cc1nc(Cc2ccccc2)no1 (stereo not given)	-4.62% (inactive)
Cc1ccc(-c2csnn2)cc1	-3.52% (inactive)

SMILES	inhibition
O=C(Nc1ccc(Cl)cc1)c1cncs1	-5.16% (inactive)
COC(=O)CSC(=S)N1CCCC(C)C1 (stereo not given)	-1.45% (inactive)
COc1ccc(Nc2nc(OC)nc(OC)n2)cc1	2.78% (inactive)
COc1ccc(Nc2c(C)cccc2C)cc1	-5.1% (inactive)
Cc1ccccc1-n1c(-c2ccc(Cl)cc2)cnc1SCC(=O)NC1CCS(=O)(=O)C1 (stereo not given)	-0.29% (inactive)
Oc1ccc(-c2cn3c(n2)SCC3)cc1	1.62% (inactive)
Cc1ccc(-c2cn3c(n2)SCC3)cc1	-0.83% (inactive)
CC(=O)c1cccc(CN2CCN(Cc3ccc(C)cc3)C(CCO)C2)c1 (stereo not given)	-2.61% (inactive)
COC(=O)C(C)(C)ONC(=O)Nc1ccccc1Br	23.3% (inactive)
CC1(C)Cc2c(C#N)c(N3CCN(C(=O)c4ccccc4Cl)CC3)nc(-c3ccco3)c2CS1	15% (inactive)
CC1CCN(c2nc(-c3ccco3)c3c(c2C#N)CC(C)(C)OC3)CC1	27.3% (inactive)
COC(=O)C1=C(C)Nc2nnnn2C1c1cc(OC)ccc1OC (stereo not given)	-7.75% (inactive)
CCCCN(CC)CCNC(=O)c1nn(-c2ccc(OC)cc2)c(=O)c2c1c1ccccc1n2C	6.38% (inactive)
CCCCOc1ccccc1C1NC(=O)NC(C)=C1C(=O)OCCOCC (stereo not given)	2% (inactive)
CCCOc1ccccc1C1NC(=O)NC(C)=C1C(=O)OCc1ccccc1 (stereo not given)	-9.5% (inactive)
CCc1nnc(NS(=O)(=O)c2ccc(NC(=S)Nc3ccc(F)cc3)cc2)s1	-0.27% (inactive)
CCN1/C(=C/C(C)=C/c2sc3ccccc3[n+]2CC)Sc2ccccc21	-17.9% (inactive)
CC[n+]1c(/C=C/C=C/N(C(C)=O)c2ccccc2)sc2ccccc21	8.36% (inactive)
CCN(CC)CCN=C1CCCc2ccccc2N1	0.69% (inactive)
O=C(Nc1cccc(S(=O)(=O)N2CCOCC2)c1)c1cc2ccccc2o1	-1.28% (inactive)
CC(=O)Oc1ccc(/C=N/NS(=O)(=O)c2ccccc2)cc1	-10.3% (inactive)
Cc1ccc(S(=O)(=O)c2c(N)n(Cc3ccco3)c3nc4ccccc4nc23)cc1C	5.39% (inactive)
Cc1ccc(S(=O)(=O)c2c(N)n(Cc3ccco3)c3nc4ccccc4nc23)cc1	2.43% (inactive)
